In PubChem BioAssay (NCI):
Compounds without any hit were thinned out: in the full panel of roughly 83,000, 20% have a hit.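 Plates (96-well) were seeded with cells, treated with compound at one concentration, and incubated for 48 hours before percent growth was determined.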 The source made the active and inactive calls. How the source made its calls: active means growth percent below 10; inactive means the rest.

Legend:
Experiment in all cases: NCI-60 one-dose screen, 48 h (100 = growth as untreated, 0 = no growth, -100 = all killed)
Conditions in all cases: 10 µM unless noted
[1] = test system: DU-145 prostate
[2] = test system: K-562 leukemia
[3] = test system: MALME-3M melanoma
[4] = test system: MDA-MB-231 breast
[5] = test system: RXF 393 renal
[6] = test system: SF-268 CNS
[7] = test system: SF-295 CNS
[8] = test system: SF-539 CNS
[9] = test system: UACC-257 melanoma
[10] = test system: M14 melanoma
[11] = test system: HCT-15 colon
[12] = test system: HT29 colon
[13] = test system: SNB-75 CNS
[14] = test system: SNB-19 CNS
[15] = test system: U251 CNS
[16] = test system: PC-3 prostate
[17] = test system: UACC-62 melanoma
[18] = test system: LOX IMVI melanoma
[19] = test system: SK-MEL-28 melanoma
[20] = test system: SK-MEL-5 melanoma

Measured: growth

Cc1ccc2sc3c(c2c1)OC(N)=C(C#N)C3c1cccc(F)c1 (stereo not drawn)
inactive: [3] 43.3% | [4] 23.5% | [6] 25.8% | [9] 60.8% | [14] 35% | [17] 18.3% | [19] 51.3%
active: [1] -9.41% | [2] 7.14% | [5] -30.8% | [7] 1.52% | [8] -1.16% | [10] 0.753% | [11] 6.97% | [12] -19.6% | [13] -0.701% | [15] 2.42% | [16] 9.24% | [18] 8.96%

Cc1[nH]c(C(=O)Nc2ccccc2OCc2cccc(C(=O)N3CCC[C@@H](N)C3)c2)c(Cl)c1Cl
active: [1] -89.3% | [2] -49.6% | [3] -79.1% | [4] -75.8% | [5] -87.6% | [6] -66.9% | [7] -91.7% | [8] -89.2% | [9] -72.4% | [10] -85.7% | [11] -78.6% | [12] -71.9% | [13] -96.3% | [14] -84.4% | [15] -83.9% | [16] -88.9% | [20] -97.7% | [17] -90.8% | [18] -90% | [19] -84.6%

O=C1/C(=C/C=C/c2ccco2)SC(=S)N1c1ccccc1
inactive: [1] 97.6% | [2] 64.6% | [3] 15.5% | [4] 80.3% | [6] 108% | [7] 91.3% | [8] 90.3% | [9] 83.2% | [10] 40.7% | [11] 56.9% | [12] 83.6% | [13] 101% | [14] 86.3% | [15] 49.8% | [16] 71.3% | [17] 70.7% | [18] 26% | [19] 79.9%
active: [5] -33.5%

CC1(COc2ccc3ncc(C#Cc4cncc(C(=O)Nc5cccc(C(F)(F)F)c5)c4)n3n2)COC1
active: [5] -4.67%
inactive: [1] 91.1% | [2] 47.8% | [3] 71.1% | [4] 44.5% | [6] 76.1% | [7] 79.6% | [8] 60.1% | [9] 98.1% | [10] 78% | [11] 86.1% | [12] 82.1% | [13] 63% | [14] 82.8% | [15] 91.3% | [16] 95.5% | [20] 79.4% | [17] 72.9% | [19] 86.8%

COc1ccc(-c2nc3cc(Cl)c(Cl)cc3n2CC(=O)N=Nc2c(O)[nH]c3ccc(OC)cc23)cc1
inactive: [2] 49.2% | [3] 41.2% | [4] 52% | [6] 78.3% | [7] 66.5% | [8] 47.2% | [9] 87.9% | [10] 56.8% | [11] 43.7% | [12] 55.2% | [13] 65.3% | [14] 80% | [15] 77.8% | [16] 63.8% | [20] 61.2% | [17] 53.4% | [19] 48.6%
active: [1] 5.81% | [5] -29.8% | [18] 7.13%

Cc1noc(C)c1CSc1nc2ccccc2n1-c1ccccc1
inactive: [1] 86.4% | [2] 88.6% | [3] 118% | [4] 81.5% | [5] 60.4% | [6] 85.7% | [7] 98.1% | [8] 95.3% | [9] 110% | [10] 104% | [11] 106% | [12] 106% | [13] 30.9% | [14] 96.5% | [15] 102% | [16] 100% | [20] 94.4% | [17] 72.5% | [18] 88.2% | [19] 111%

CCNC(=O)N1CCc2cc(OC)c(OCCc3ccc(OC)cc3)cc2C1c1ccc(OC)cc1C (stereo not drawn)
active: [5] -12.7% | [8] 6.35% | [12] -0.449% | [13] 3.67% | [20] -1.62%
inactive: [1] 16.2% | [2] 16.5% | [3] 45.9% | [4] 19.7% | [6] 34% | [7] 10.6% | [9] 50.5% | [10] 20% | [11] 10.8% | [14] 25.8% | [15] 20.6% | [16] 27.9% | [17] 19.5% | [19] 46.7%

CCCn1cnc2c(c1=N)C(c1ccc(OC)cc1)c1sc3c(CC)cccc3c1O2 (stereo not drawn)
inactive: [1] 16.7% | [2] 13.1% | [3] 53.5% | [4] 29.1% | [6] 45.1% | [9] 81.9% | [11] 18.9% | [13] 16.5% | [14] 22% | [15] 20.5% | [20] 30.3% | [17] 15.9% | [18] 27.4% | [19] 57.8%
active: [5] -13.3% | [7] -18.1% | [8] -22% | [10] 2.9% | [12] 5.9% | [16] 3.57%

CCNC(=O)N1CCc2cc(OC)c(OCCc3ccc(OC)cc3)cc2C1c1ccc(Cl)cc1C (stereo not drawn)
inactive: [1] 16.2% | [2] 12.3% | [3] 60.4% | [4] 12.4% | [6] 27.1% | [7] 13.3% | [9] 44.7% | [10] 17.5% | [13] 37.9% | [14] 26% | [15] 13.1% | [16] 26.1% | [17] 22.8% | [19] 43.3%
active: [5] -4.98% | [8] 5.79% | [11] 9.66% | [12] 2.45% | [20] -10.8% | [18] 8.72%

Cc1cc(S(=O)(=O)N(C)C)cc(NCC(=O)NC(=O)NCC(C)C)c1C
inactive: [1] 85.1% | [2] 97.1% | [3] 106% | [4] 85.6% | [5] 64.8% | [6] 81.5% | [7] 100% | [8] 97.1% | [9] 103% | [10] 100% | [11] 110% | [12] 114% | [13] 45% | [14] 105% | [15] 108% | [16] 101% | [20] 96.5% | [17] 91.8% | [18] 96.4% | [19] 102%

O=C(c1ccc(O)c(C(=O)N2Cc3ccc(OCCC[P+](c4ccccc4)(c4ccccc4)c4ccccc4)cc3C2)c1)N1Cc2cccc(F)c2C1
inactive: [1] 99% | [2] 27.1% | [3] 73.2% | [4] 92.9% | [5] 96.4% | [6] 92.7% | [7] 84.9% | [8] 55.6% | [9] 48.5% | [10] 95.1% | [11] 97.6% | [12] 101% | [13] 95.4% | [14] 38.1% | [15] 56.8% | [16] 78.9% | [20] 29.3% | [17] 45.5% | [18] 67.1% | [19] 58%

CS(=O)(=O)Nc1cc(-c2ccc3ncc(C#N)c(NCc4ccccc4)c3c2)cnc1Cl
inactive: [15] 11.1%
active: [1] 8.12% | [2] 9.74% | [3] -38.7% | [4] -51.8% | [5] -46.6% | [6] -4.76% | [7] -32.3% | [8] -42.6% | [9] 1.36% | [10] -9.52% | [11] 8.19% | [12] 6.89% | [13] -36.7% | [14] 7.25% | [16] -7.11% | [20] -95.3% | [17] -28% | [19] -7.57%

O=C(CSc1nnc(-c2ccc(Cl)cc2)n1-c1ccccc1)Nc1cccc(Cl)c1
inactive: [1] 64.6% | [2] 61.9% | [3] 75.9% | [4] 36.3% | [5] 70.8% | [6] 76.1% | [7] 27.2% | [8] 50.9% | [9] 90.4% | [10] 72.8% | [11] 79.5% | [12] 71.6% | [13] 42.5% | [14] 80.2% | [15] 50.2% | [16] 75.5% | [20] 96.4% | [17] 97.7% | [19] 97.8%

COc1ccc(/C(N)=N/C(N)=N/c2nc3ccccc3s2)cc1
inactive: [1] 81% | [2] 32.9% | [3] 94.4% | [4] 76% | [5] 65.7% | [6] 78.9% | [7] 52% | [8] 90.5% | [9] 98.5% | [10] 81.4% | [11] 62.6% | [12] 104% | [13] 23.5% | [14] 86.2% | [15] 68% | [16] 62% | [20] 72% | [17] 59.6% | [19] 79.6%

CC1(C)CC[C@]2(C(=O)N3CCOCC3)CC[C@]3(C)C(=CC[C@@H]4[C@@]5(C)C/C(=C/c6ccccn6)C(=O)C(C)(C)[C@@H]5CC[C@]43C)[C@@H]2C1
active: [5] 3.83%
inactive: [1] 62.3% | [2] 34.5% | [3] 88.7% | [4] 55.2% | [6] 59.6% | [7] 75.1% | [8] 94% | [9] 59.6% | [10] 77.9% | [11] 52.1% | [12] 56.3% | [13] 34.1% | [14] 88% | [15] 80.7% | [16] 20.9% | [20] 69.3% | [17] 64.8% | [18] 55.9% | [19] 86.1%
